S1P2 antag – antagonists of human S1P2 receptor. inhibition, % at 5 µM. actives 0.21% (n = 97,000). O95136. AID 736. cell-based S1P2 antagonist assay, inhibition at 5 uM; in the data active = inhibition above about 45%;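 note: CRE beta-lactamase reporter cells expressing human S1P2 stimulated with S1P; 0% = agonist at EC80 alone and 100% = agonist plus reference antagonist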
MT1-MMP txn act – activates MT1-MMP transcription | HT1080 MT1-MMP promoter luciferase reporter, luminescence, overnight; stronger effect = higher value | activation factor at 10 µM | actives 0.16% (n = 86,000);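 active = activation factor of at least 2 for MT1-MMP transcription at 10 µM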
Smad3 inh – Smad3 (human) transcription factor binding inhibition | P84022 | TR-FRET Smad3/Dy647-FoxH1 peptide binding, europium anti-His | inhibition, % at 25 µM | actives 0.29% (n = 88,000);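 active = compounds that reduce the energy-transfer binding signal between the protein and its labelled peptide by more than half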;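 note: 0% = Smad3 plus labelled peptide maximal FRET and 100% = peptide-only background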
S1P2 agonist – activates the human S1P2 receptor; actives 0.46% (n = 97,000); S1P2-expressing cell line, agonist reporter read-out; activation, % at 4.5 µM; in the data active = activation above about 16%;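 note: 0% = vehicle low control and 100% = maximal reference agonist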
GALR2 blocker – blocks the human galanin receptor 2; O43603; GALR2-expressing cells, antagonist mode; inhibition, % at 4 µM; actives 0.39% (n = 140,000); in the data active = inhibition above about 27%;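 note: cells stimulated with galanin 1-16 at roughly its EC80; 0% = agonist challenge control and 100% = basal control without agonist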
Target sequence (O43603 whole entry, looked up): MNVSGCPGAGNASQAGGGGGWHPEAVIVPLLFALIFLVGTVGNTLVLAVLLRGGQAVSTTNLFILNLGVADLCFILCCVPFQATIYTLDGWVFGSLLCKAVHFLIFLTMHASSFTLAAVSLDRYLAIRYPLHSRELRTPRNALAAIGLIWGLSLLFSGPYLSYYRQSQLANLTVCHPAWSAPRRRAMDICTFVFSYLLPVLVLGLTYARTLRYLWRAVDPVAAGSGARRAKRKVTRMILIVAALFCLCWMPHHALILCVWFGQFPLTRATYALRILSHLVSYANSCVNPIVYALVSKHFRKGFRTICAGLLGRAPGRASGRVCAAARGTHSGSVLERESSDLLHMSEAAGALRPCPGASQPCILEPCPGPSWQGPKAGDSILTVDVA
GALR2 ag – activates the human galanin receptor 2. activation, % (test concentration not listed). GALR2-expressing cells, agonist activation read-out. actives 0.48% (n = 140,000). AID 803. O43603; in the data active = activation above about 5%, passing the limit was not always enough;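 note: 0% = vehicle buffer wells and 100% = reference agonist at full effect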
An asterisk follows results filed as active; / = not tested or not shown; [ ] = dose if it differs, or a comment. A selection: hits, their analogues and other compounds. The true share with any hit is near 1.4%.

SMILES | S1P2 antag | MT1-MMP txn act | Smad3 inh | S1P2 agonist | GALR2 blocker | GALR2 ag
Cc1ccc(OCC(O)Cn2c(=N)n(Cc3ccccc3)c3ccccc32)cc1 (centres undefined) | 32.3 | 1.2 | -8.0 | -4.0 | 10.5 | -0.9
Cc1nn(C)c(C)c1CN(C)S(=O)(=O)c1ccc2ccccc2c1 | 50.3* | 1.1 | 6.3 | -2.1 | 16.8 | -2.5
CCOC(=O)c1c(NC(=O)c2cccc(N3C(=O)CCC3=O)c2)sc(C)c1C | -10.3 | / | / | 16.1* | 3.1 | -2.2
COc1ccc(Cn2c(-c3ccco3)nc3oc4cc(OC)ccc4c(=O)c3c2=O)cc1 | 12.6 | 1.9 | -83.9 | 78.6* | -4.7 | 1.6
CCOC(=O)c1cc2c(=O)n3ccccc3nc2n(CCOC)c1=NC(=O)c1ccncc1 | -14.5 | 1 | -0.7 | 19.0* | -11.3 | 7.5*
CN(C)CCNS(=O)(=O)N(C)C | / | / | 2.2 | / | / | /
NC(=[SH+])[N-]/N=C/c1ccccn1.O=S(=O)(O)O.[Fe] | / | / | 50.5 | / | / | /
N#C/C(=C\c1c(N2CCC(C(N)=O)CC2)nc2ccccn2c1=O)C(=O)NCc1ccco1 | / | / | / | / | 2.4 | -0.3
CCOC(=O)c1c(C)n(C)c2ccc(OCC(O)Cn3nc(C)cc3C)cc12 (centres undefined) | -16.2 | 1.1 | 2.7 | 58.4* | -7.0 | -0.4
COC(=O)C1=CN(C(C)C)C=C(C(=O)OC)C1c1cc(Br)c(OC)c(OC)c1 | -24.2 | 1.2 | -1.0 | 17.7* | 3.4 | 21.8*
Clc1cc2c(c(CSC3=NCN(CC4CC4)CN3)c1)OCOC2 | / | / | 3.9 | / | / | /
c1ccc(-c2nc3ccccn3c2NCc2ccc3c(c2)OCO3)cc1 | 6.1 | 1.2 | 7.2 | 174.3* | 0.5 | -2.0
COc1ccc(NCc2c(O)ccc3ccccc23)cc1 | / | / | 27.8 | / | / | /
CCOC(=O)c1c(C)nc2sc(C(=O)Nc3ccc(OC)cc3)c(N)c2c1-c1ccc(OC)cc1 | -6.8 | / | / | -1.6 | -0.8 | -3.1
CCCn1c(NCc2cccc(OC)c2OC)nc2ccccc21 | 13.8 | 1.2 | 15.3 | -6.0 | -3.1 | -0.7
COc1cccc2cc(C(=O)NCc3ccccn3)c(=O)oc12 | -4.5 | 2.1* | 1.2 | -5.6 | -2.6 | -1.1
CC1=C(C(=O)Nc2ccc(F)cc2)C(c2ccc(C)o2)C2=C(CC(C)(C)CC2=O)N1 (centres undefined) | 11.2 | 1.1 | -14.5 | 20.9* | -0.2 | -0.9
CCc1ccc(CCC(=O)Nc2sc3c(c2C#N)CCCC3)o1 | -7.0 | / | 12.9 | -4.8 | -6.4 | 0.2
CCOC(=O)C(=CNc1cccc(N)n1)C(=O)OCC | -10.2 | / | / | -4.0 | -21.6 | 0.4
N#C/C(=C\NC(=S)c1ccncc1)c1nc2ccccc2s1 | / | / | 2.7 | / | / | /
O=S(=O)(c1ccc(N2CCC(c3ccc(Cl)cc3)=N2)cc1)N(CCO)CCO | -207.6 | 1.2 | 2.2 | 111.0* | -39.9 | 89.5*
CN(c1ccccc1)c1nc(N)c(C#N)c(CC#N)c1C#N | / | / | / | / | -24.7 | 0.4
c1ccc(B2OC[C@@H]3OB(c4ccccc4)O[C@H]([C@@H]4COB(c5ccccc5)O4)[C@H]3O2)cc1 | / | / | -0.1 | / | / | /
Nn1c(-c2ccccc2Cl)nnc1-c1ccccc1Cl | -6.3 | 2* | 2.0 | -6.1 | 18.1 | -1.9
O=C(CCCOc1ccccc1)N1CCN(c2ccccc2)CC1 | -25.7 | 1.3 | -0.7 | 1.0 | -24.0 | -0.2
SMILES | S1P2 antag | MT1-MMP txn act | Smad3 inh | S1P2 agonist | GALR2 blocker | GALR2 ag
O=C1N/C(=N\N=C\c2ccc3ncccc3c2)SC1Cc1ccc(SC(F)F)cc1 (centres undefined) | 8.2 | / | / | -6.2 | 2.2 | -2.2
O=C1c2ccccc2C(=O)c2c1cccc2N1CCOCC1 | -22.4 | / | / | 22.1* | -14.0 | -0.5
CCc1nc(C)c(C#N)c2cc(OC)c(OC)cc12 | -50.2 | 1 | 0.9 | 25.6* | -4.2 | -3.6
CCOC(=O)c1cc2c(=O)n3ccccc3nc2n(CCOC)c1=NC(=O)C(C)(C)C | 10.3 | 1.1 | -1.6 | 25.5* | -17.7 | 8.7*
COc1cc([N+](=O)[O-])ccc1NC(=O)CC(C)C | / | / | / | / | -7.8 | -0.8
CC(C)(C)NC(=O)C(c1ccco1)N(C(=O)Cn1nnc(-c2ccc(F)cc2)n1)c1ccccc1F (centres undefined) | -1.0 | 1.1 | 2.8 | 18.6* | -6.7 | -0.6
CN(C)CN1C(=O)S/C(=C2\C(=O)N(CN(C)C)c3ccccc32)C1=O | / | / | 14.9 | / | / | /
O=S(=O)(c1ccccc1)N1CN2CN(C1)CN(S(=O)(=O)c1ccccc1)C2 | / | / | 4.4 | / | / | /
COc1ccc(/C(C)=N/NC(=O)c2ccc(N(C)C)cc2)cc1 | 2.0 | / | / | -6.3 | -3.0 | -2.6
C[C@@H]1CCCN(CP(=O)(c2ccccc2)c2ccccc2)C1 | / | / | -4.6 | / | / | /
O=S(=O)(c1cccc(C(F)(F)F)c1)N1c2ccccc2-n2cccc2[C@H]1c1cccnc1 | / | / | 31.2 | / | / | /
COc1cc(C2C3=C(Nc4ncnn42)c2ccccc2CC3)cc(OC)c1OC (centres undefined) | 6.4 | 0.5 | 10.8 | -2.3 | 34.6* | 5.0*
CCOc1cc(C(=O)CSc2nnc(CNc3ccc(Cl)cc3)o2)ccc1NC(=O)CC | 47.0* | 1.2 | 18.0 | 10.1 | 26.9 | 7.8*
Cc1ccccc1-n1nc(C(=O)c2cccs2)cc(-c2nc3ccccc3[nH]2)c1=N | -12.3 | 1 | 6.4 | 24.3* | 11.7 | -2.6
NC(N)=NC[C@H](N)C(=O)O | / | / | -2.7 | / | / | /
COc1ccc([C@@H](Nc2ccccn2)c2cc(C(C)(C)C)cc(C(C)(C)C)c2O)cc1 | / | / | 69.4* | / | / | /
CC(C)=C[C@H]1[C@H](COC(=O)c2cc3c(cc2Cl)OCO3)C1(C)C | / | / | 5.1 | / | / | /
COC(=O)c1ccc(CSc2ncnc3c2oc2ccccc23)o1 | 5.3 | 1 | 62.0*[fluorescence artefact?] | -5.3 | -16.8 | -1.1
CC(C)c1ccc(-c2nc(N3CCCC3)nc3n[nH]c(N)c23)cc1 | / | 1.1 | 0.5 | / | 2.9 | 6.2*
Cc1cc(C)c2nc3c(c([C@H](O)[C@@H]4CCCCN4)c2c1)CC/C3=C\c1ccc(Cl)cc1 | / | / | 12.0 | / | / | /
COc1ccccc1-c1nnc2sc(-c3ccc(N(C)C)cc3)nn12 | / | 0.5 | / | / | 29.4* | 3.0
CCCC(=O)OCCNc1cc(Sc2nccn2C)c2nonc2c1[N+](=O)[O-] | / | / | / | / | 3.8 | 6.2*
Cc1nc(SCC(=O)Nc2ccccc2)c2oc3ccccc3c2n1 | -32.2 | 1.1 | 36.7 | 16.6* | 2.4 | -2.6
CCC(C)(C)NC(=O)c1ccc2c(c1)S(=O)(=O)c1ccccc1C2=O | -41.0 | / | / | 22.7* | -18.7 | 0.6
COC(=O)c1cc(C(C)=O)n2ccccc12 | -19.5 | / | / | 2.1 | -10.3 | 0.0
C[N@@+]1(Cc2ccc(Cl)c(Cl)c2)CCC[C@@H]1c1ccc[n+](Cc2ccc(Cl)c(Cl)c2)c1 | / | / | 1.3 | / | / | /
CCOC(=O)C1=C(C)N(CCCC(=O)O)C(=O)NC1c1ccccc1OC(=O)c1ccc(I)cc1 (centres undefined) | / | 1.1 | / | / | / | /
CCn1c(COc2ccc(C)cc2)nnc1SCc1nc2ccccc2[nH]1 | 2.0 | 1.1 | -15.6 | -3.7 | 14.8 | -2.0
COCCNC(=O)CCCn1c(=O)c2ccccc2n(CC(=O)NCCC2=CCCCC2)c1=O | 25.6 | 1.1 | -13.0 | -2.0 | -16.7 | -0.2
COc1ccc(-n2nc(C(=O)c3cccs3)cc(-c3nc4ccccc4[nH]3)c2=N)cc1 | -44.8 | 0.7 | -4.2 | 22.3* | 6.6 | -1.4

Compound activity from PubChem BioAssay.
